# Reference: PubChem BioAssay (NCI)
# The panel holds about 79,000 compounds, 15% with a hit somewhere; the sample as a whole holds those more often. Unmarked numbers belong to inactive results. Calls of active or inactive are those of the source. No stated cut-off is given here; in the data, active means growth inhibition above about 70%; inactive means the rest.
# How the values were obtained:
# [1] = NCI Yeast Anticancer Drug Screen. Data for the rad52 strain (AID 147);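 further: 0% = growth of vehicle-treated control cultures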; settings: S. cerevisiae rad52 mutant growth inhibition, stronger effect = higher value
# Outline: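 Compounds are applied to a genetically defined yeast strain lacking normal DNA damage repair, and inhibition of growth is expressed relative to cultures given vehicle only.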
# [2] = NCI Yeast Anticancer Drug Screen. Data for the wt1 strain (AID 149);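 further: 0% = growth of vehicle-treated wt1 cultures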; settings: S. cerevisiae wt1 strain (SPY 50644) growth inhibition, stronger effect = higher value
# Outline: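 The wt1 strain was treated with compounds, and growth was compared with vehicle-treated cultures to give inhibition.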
# [3] = NCI Yeast Anticancer Drug Screen. Data for the rad50EPP+ strain (AID 151);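 further: 0% = growth of vehicle-treated control cultures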; settings: S. cerevisiae rad50 mutant strain, stronger effect = higher value
# Outline: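 Compounds were applied to the rad50EPP+ yeast strain, which bears a defined DNA repair alteration, and growth inhibition was determined relative to vehicle-treated cultures.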
# [4] = NCI Yeast Anticancer Drug Screen. Data for the mgt1 strain (AID 153); settings: S. cerevisiae mgt1 mutant growth inhibition, stronger effect = higher value
# Outline: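 Strain: mgt1 yeast, one of a set carrying defined DNA damage repair or cell cycle control alterations. Compound-treated growth compared with vehicle.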
# [5] = NCI Yeast Anticancer Drug Screen. Data for the rad50 strain (AID 155);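 further: 0% = growth of vehicle-only cultures of the same strain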; settings: S. cerevisiae rad50 strain growth inhibition, stronger effect = higher value
# Outline: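 Cells are treated with compound, grown, and their growth is then scored against vehicle-only cultures of the same repair-deficient yeast strain.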
# [6] = NCI Yeast Anticancer Drug Screen. Data for the mec2-1 strain (AID 157); settings: S. cerevisiae mec2-1 strain, stronger effect = higher value
# Outline: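 Strain: mec2-1 (DNA repair/cell cycle alteration). Compound exposure, then growth measured; inhibition expressed relative to vehicle.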
# [7] = NCI Yeast Anticancer Drug Screen. Data for the rad14 strain (AID 159);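 further: 0% = growth of vehicle-treated control cultures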; settings: S. cerevisiae rad14 strain growth inhibition, stronger effect = higher value
# Outline: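 Readout: yeast growth inhibition, referenced to vehicle-only cultures. Strain bears a defined alteration in DNA damage repair.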
# [8] = NCI Yeast Anticancer Drug Screen. Data for the sgs1 mgt1 strain (AID 161);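 further: 0% = growth of cultures given vehicle only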; settings: S. cerevisiae sgs1 mgt1 strain, stronger effect = higher value
# Outline: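 Mutant yeast exposed to compound; growth scored against vehicle-only wells.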
# [9] = NCI Yeast Anticancer Drug Screen. Data for the CLN2oe strain (AID 163);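 further: 0% = growth of vehicle-only control cultures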; settings: S. cerevisiae CLN2oe strain, stronger effect = higher value
# Outline: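 Growth of a genetically modified yeast strain is measured after compound exposure and compared with cultures given vehicle alone.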
# [10] = NCI Yeast Anticancer Drug Screen. Data for the cln2 rad14 strain (AID 165);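 further: 0% = growth equal to vehicle treated cultures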; settings: S. cerevisiae cln2 rad14 strain, stronger effect = higher value
# Outline: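 Compounds are applied to the cln2 rad14 yeast strain, and growth is then compared with that of vehicle-treated cultures to give inhibition.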
# [11] = NCI Yeast Anticancer Drug Screen. Data for the bub3 strain (AID 167); settings: S. cerevisiae bub3 mutant strain, stronger effect = higher value
# Outline: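 Part of a panel of yeast mutants defective in DNA damage repair or cell cycle regulation. Each strain is grown with compound, and inhibition is calculated relative to solvent-treated cultures.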
# [12] = NCI Yeast Anticancer Drug Screen. Data for the wt2 strain (AID 169);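 further: 0% = growth of vehicle-treated yeast cultures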; settings: S. cerevisiae wt2 strain growth inhibition, stronger effect = higher value
# Outline: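 This strain belongs to a panel of yeast strains with defined genetic alterations in DNA damage repair or cell cycle control. Compounds are applied, and growth inhibition is measured against vehicle-treated cultures.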
# [13] = NCI Yeast Anticancer Drug Screen. Data for the mlh1 strain (AID 171);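 further: 0% = growth of vehicle-treated control cultures of the same strain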; settings: S. cerevisiae mlh1 strain growth inhibition, stronger effect = higher value
# Outline: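 Growth of the mutant yeast strain after compound exposure, expressed as inhibition relative to vehicle-only controls.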
# [14] = NCI Yeast Anticancer Drug Screen. Data for the sgs1 strain (AID 173);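 further: 0% = growth of vehicle-only control cultures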; settings: S. cerevisiae sgs1 mutant, stronger effect = higher value
# Outline: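 Growth of a yeast strain bearing a defined genetic alteration is measured after compound treatment. Inhibition is expressed relative to vehicle-only controls.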
# [15] = NCI Yeast Anticancer Drug Screen. Data for the mlh1 rad18 strain (AID 175); settings: S. cerevisiae mlh1 rad18 strain growth inhibition, stronger effect = higher value
# Outline: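 Read-out is yeast growth inhibition, calculated against vehicle-only controls. The compound was applied to a strain engineered with DNA damage repair alterations.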
# [16] = NCI Yeast Anticancer Drug Screen. Data for the rad18 strain (AID 177); settings: S. cerevisiae rad18 mutant growth inhibition, stronger effect = higher value
# Outline: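 Growth of the mutant yeast strain after compound exposure, normalised to vehicle-only cultures.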
# [17] = at 5.0 µM (retest, dose inferred, filed as 0.5)
# [18] = at 50.0 µM (retest, dose inferred, filed as 5.0)
compound,measurement,setting,value
CC1=C(N2CC2)C(=O)c2ccccc2C1=O,growth inhibition,[1]; at 1.2 µM,1%
same,growth inhibition,[1]; at 3.7 µM,11%
same,growth inhibition,[1]; at 11.0 µM,22%
same,growth inhibition,[1]; at 33.0 µM,69%
same,growth inhibition,[1]; at 100.0 µM,97% (active)
same,growth inhibition,[2]; at 1.2 µM,-5%
same,growth inhibition,[2]; at 3.7 µM,-6%
same,growth inhibition,[2]; at 11.0 µM,-6%
same,growth inhibition,[2]; at 33.0 µM,-2%
same,growth inhibition,[2]; at 100.0 µM,41%
same,growth inhibition,[3]; at 1.2 µM,5%
same,growth inhibition,[3]; at 3.7 µM,16%
same,growth inhibition,[3]; at 11.0 µM,48%
same,growth inhibition,[3]; at 33.0 µM,79% (active)
same,growth inhibition,[3]; at 100.0 µM,96% (active)
same,growth inhibition,[4]; at 1.2 µM,0%
same,growth inhibition,[4]; at 3.7 µM,-49%
same,growth inhibition,[4]; at 11.0 µM,2%
same,growth inhibition,[4]; at 33.0 µM,13%
same,growth inhibition,[4]; at 100.0 µM,36%
same,growth inhibition,[5]; at 1.2 µM,1%
same,growth inhibition,[5]; at 3.7 µM,1%
same,growth inhibition,[5]; [17],-103%
same,growth inhibition,[5]; at 11.0 µM,23%
same,growth inhibition,[5]; at 33.0 µM,70% (active)
same,growth inhibition,[5]; [18],84% (active)
same,growth inhibition,[5]; at 50.0 µM,53.7%
same,growth inhibition,[5]; at 100.0 µM,97% (active)
same,growth inhibition,[6]; at 1.2 µM,4%
same,growth inhibition,[6]; at 3.7 µM,3%
same,growth inhibition,[6]; [17],-46%
same,growth inhibition,[6]; at 11.0 µM,6%
same,growth inhibition,[6]; at 33.0 µM,11%
same,growth inhibition,[6]; [18],4%
same,growth inhibition,[6]; at 50.0 µM,19.8%
same,growth inhibition,[6]; at 100.0 µM,49%
same,growth inhibition,[7]; at 1.2 µM,2%
same,growth inhibition,[7]; at 3.7 µM,3%
same,growth inhibition,[7]; at 11.0 µM,14%
same,growth inhibition,[7]; at 33.0 µM,32%
same,growth inhibition,[7]; at 100.0 µM,92% (active)
same,growth inhibition,[8]; [17],-41%
same,growth inhibition,[8]; [18],72% (active)
same,growth inhibition,[8]; at 50.0 µM,43%
same,growth inhibition,[9]; at 1.2 µM,-1%
same,growth inhibition,[9]; at 3.7 µM,0%
same,growth inhibition,[9]; at 11.0 µM,0%
same,growth inhibition,[9]; at 33.0 µM,2%
same,growth inhibition,[9]; at 100.0 µM,39%
same,growth inhibition,[10]; [17],-60%
same,growth inhibition,[10]; [18],48%
same,growth inhibition,[10]; at 50.0 µM,-6.55%
same,growth inhibition,[11]; at 1.2 µM,-3%
same,growth inhibition,[11]; at 3.7 µM,-2%
same,growth inhibition,[11]; [17],-64%
same,growth inhibition,[11]; at 11.0 µM,2%
same,growth inhibition,[11]; at 33.0 µM,16%
same,growth inhibition,[11]; [18],16%
same,growth inhibition,[11]; at 50.0 µM,-8.05%
same,growth inhibition,[11]; at 100.0 µM,66%
same,growth inhibition,[12]; at 1.2 µM,0%
same,growth inhibition,[12]; at 3.7 µM,1%
same,growth inhibition,[12]; at 11.0 µM,2%
same,growth inhibition,[12]; at 33.0 µM,0%
same,growth inhibition,[12]; at 100.0 µM,34%
same,growth inhibition,[13]; at 1.2 µM,7%
same,growth inhibition,[13]; at 3.7 µM,-3%
same,growth inhibition,[13]; at 11.0 µM,2%
same,growth inhibition,[13]; at 33.0 µM,9%
same,growth inhibition,[13]; at 100.0 µM,64%
same,growth inhibition,[14]; at 1.2 µM,0%
same,growth inhibition,[14]; at 3.7 µM,10%
same,growth inhibition,[14]; at 11.0 µM,36%
same,growth inhibition,[14]; at 33.0 µM,67%
same,growth inhibition,[14]; at 100.0 µM,96% (active)
same,growth inhibition,[15]; [17],-99%
same,growth inhibition,[15]; [18],65%
same,growth inhibition,[15]; at 50.0 µM,46.2%
same,growth inhibition,[16]; at 1.2 µM,36%
same,growth inhibition,[16]; at 3.7 µM,72% (active)
same,growth inhibition,[16]; at 11.0 µM,91% (active)
same,growth inhibition,[16]; at 33.0 µM,96% (active)
same,growth inhibition,[16]; at 100.0 µM,98% (active)
O=C(/C=C(\c1ccccc1)N1CC1)c1ccccc1,growth inhibition,[1]; at 1.2 µM,-5%
same,growth inhibition,[1]; at 3.7 µM,-10%
same,growth inhibition,[1]; at 11.0 µM,-2%
same,growth inhibition,[1]; at 33.0 µM,8%
same,growth inhibition,[1]; at 100.0 µM,97% (active)
same,growth inhibition,[2]; at 1.2 µM,-5%
same,growth inhibition,[2]; at 3.7 µM,-4%
same,growth inhibition,[2]; at 11.0 µM,-5%
same,growth inhibition,[2]; at 33.0 µM,0%
same,growth inhibition,[2]; at 100.0 µM,84% (active)
same,growth inhibition,[3]; at 1.2 µM,2%
same,growth inhibition,[3]; at 3.7 µM,17%
same,growth inhibition,[3]; at 11.0 µM,50%
same,growth inhibition,[3]; at 33.0 µM,72% (active)
same,growth inhibition,[3]; at 100.0 µM,86% (active)
same,growth inhibition,[4]; at 1.2 µM,-2%
same,growth inhibition,[4]; at 3.7 µM,-4%
same,growth inhibition,[4]; at 11.0 µM,-4%
same,growth inhibition,[4]; at 33.0 µM,19%
same,growth inhibition,[4]; at 100.0 µM,93% (active)
same,growth inhibition,[5]; at 1.2 µM,-13%
same,growth inhibition,[5]; at 3.7 µM,-7%
same,growth inhibition,[5]; [17],-140%
same,growth inhibition,[5]; at 11.0 µM,8%
same,growth inhibition,[5]; at 33.0 µM,33%
same,growth inhibition,[5]; [18],86% (active)
same,growth inhibition,[5]; at 50.0 µM,62.5%
same,growth inhibition,[5]; at 100.0 µM,98% (active)
same,growth inhibition,[6]; at 1.2 µM,2%
same,growth inhibition,[6]; at 3.7 µM,1%
same,growth inhibition,[6]; [17],-46%
same,growth inhibition,[6]; at 11.0 µM,12%
same,growth inhibition,[6]; at 33.0 µM,-1%
same,growth inhibition,[6]; [18],28%
same,growth inhibition,[6]; at 50.0 µM,59.8%
same,growth inhibition,[6]; at 100.0 µM,97% (active)
same,growth inhibition,[7]; at 1.2 µM,-4%
same,growth inhibition,[7]; at 3.7 µM,-1%
same,growth inhibition,[7]; at 11.0 µM,3%
same,growth inhibition,[7]; at 33.0 µM,40%
same,growth inhibition,[7]; at 100.0 µM,99% (active)
same,growth inhibition,[8]; [17],-58%
same,growth inhibition,[8]; [18],47%
same,growth inhibition,[8]; at 50.0 µM,17.2%
same,growth inhibition,[9]; at 1.2 µM,4%
same,growth inhibition,[9]; at 3.7 µM,1%
same,growth inhibition,[9]; at 11.0 µM,0%
same,growth inhibition,[9]; at 33.0 µM,0%
same,growth inhibition,[9]; at 100.0 µM,84% (active)
same,growth inhibition,[10]; [17],-63%
same,growth inhibition,[10]; [18],12%
same,growth inhibition,[10]; at 50.0 µM,0.55%
same,growth inhibition,[11]; at 1.2 µM,-7%
same,growth inhibition,[11]; at 3.7 µM,0%
same,growth inhibition,[11]; [17],-62%
same,growth inhibition,[11]; at 11.0 µM,8%
same,growth inhibition,[11]; at 33.0 µM,21%
same,growth inhibition,[11]; [18],54%
same,growth inhibition,[11]; at 50.0 µM,63.9%
same,growth inhibition,[11]; at 100.0 µM,93% (active)
same,growth inhibition,[12]; at 1.2 µM,0%
same,growth inhibition,[12]; at 3.7 µM,0%
same,growth inhibition,[12]; at 11.0 µM,1%
same,growth inhibition,[12]; at 33.0 µM,3%
same,growth inhibition,[12]; at 100.0 µM,93% (active)
same,growth inhibition,[13]; at 1.2 µM,7%
same,growth inhibition,[13]; at 3.7 µM,-3%
same,growth inhibition,[13]; at 11.0 µM,-5%
same,growth inhibition,[13]; at 33.0 µM,6%
same,growth inhibition,[13]; at 100.0 µM,98% (active)
same,growth inhibition,[14]; at 1.2 µM,1%
same,growth inhibition,[14]; at 3.7 µM,2%
same,growth inhibition,[14]; at 11.0 µM,3%
same,growth inhibition,[14]; at 33.0 µM,31%
same,growth inhibition,[14]; at 100.0 µM,97% (active)
same,growth inhibition,[15]; [17],-139%
same,growth inhibition,[15]; [18],73% (active)
same,growth inhibition,[15]; at 50.0 µM,67.5%
same,growth inhibition,[16]; at 1.2 µM,-1%
same,growth inhibition,[16]; at 3.7 µM,4%
same,growth inhibition,[16]; at 11.0 µM,13%
same,growth inhibition,[16]; at 33.0 µM,16%
same,growth inhibition,[16]; at 100.0 µM,96% (active)
